Screens from PubChem BioAssay.
Only some compounds are listed: those with a hit (about 6.8% of all), similar ones and a draw of the others.
KB-V1 MDR tox = qHTS assay for MDR1-selective chemotherapeutics: Primary screen using the drug-selected MDR subline cells KB-V1 | KB-V1 MDR cells viability, CellTiter-Glo, 72 h | Potency, µM (doses to about 46.1 µM), actives largely listed as cytotoxic | 400,000 tested, 3.4% active | AID 1347076, 2019; also: % is scaled to controls: 0 for no effect and ±100 for the full control effect; nearly all actives have a fitted effect of over 60% in size
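KB-V1, DMEM (no phenol red) + 10% FBS; cpd pin-transferred, titration series; 72 h, 37 degrees C; CellTiter-Glo, luminescence. Data normalized, curve-fit.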
PINK1 modulator = A Quantitative High throughput Screen to Identify Chemical Modulators of PINK1 Expression | PINK1 immunofluorescence, high-content cytometry, 24 h | Potency, µM (doses to about 76.6 µM), for the others: at the highest dose activation (PINK1 increase), actives largely listed as activators | 410,000 tested, 0.2% active | AID 624263, 2012; active = well fitted activation curve with a large enough effect; inconclusive = small, poorly fitted or top-dose-only effect; cell line not stated here; also: % of control where 0% means no effect; nearly all actives have a fitted effect of over 65% in size
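PINK1 protein level read as immunofluorescence by microplate cytometer in a fixed, stained stable cell line after 24 h exposure to five compound concentrations, with CCCP as control.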
PTAP TSG101 blk = qHTS Assay for Iinhibitors of HIV-1 Budding by Blocking the Interaction of PTAP/TSG101. Potency, µM (top dose mostly 115 µM), for inactives: top-dose activity change, negative = inhibition, usual class: inhibitors. Tumor susceptibility gene 101 protein (Homo sapiens), Q99816. AID 493005, 2010. Fluorescence polarization, FITC-PTAP peptide / Tsg101 binding. 340,000 tested, under 10 active; active = well fitted inhibition curve with a large enough effect in the main read-out, with a control signal flat, not every such curve was filed as active; inconclusive = small, poorly fitted or top-dose-only effect, or effect the other way, or a change in a side signal; inactive = no such curve, though single readings can be large or run the other way; also: % of control where 0% means no effect
Target sequence (Q99816 whole entry, looked up): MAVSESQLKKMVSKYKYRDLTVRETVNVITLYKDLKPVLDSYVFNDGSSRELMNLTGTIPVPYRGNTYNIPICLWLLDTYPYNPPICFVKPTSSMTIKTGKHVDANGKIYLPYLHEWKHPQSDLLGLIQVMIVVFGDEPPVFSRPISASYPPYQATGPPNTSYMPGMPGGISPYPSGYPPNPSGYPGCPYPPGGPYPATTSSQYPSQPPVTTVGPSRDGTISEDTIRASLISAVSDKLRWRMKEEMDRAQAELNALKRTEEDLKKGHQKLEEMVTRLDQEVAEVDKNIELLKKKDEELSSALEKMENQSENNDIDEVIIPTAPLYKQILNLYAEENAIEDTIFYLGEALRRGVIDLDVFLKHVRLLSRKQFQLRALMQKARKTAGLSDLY
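Tsg101 binding domain (10 uM final) was mixed with compound and a FITC-labeled PTAP peptide (50 nM final) in HEPES pH 7.5 buffer with NaCl, Tween 20, EDTA and TCEP; fluorescence polarization was read after 20 min at r.t.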
KB-3-1 cytotox = qHTS assay for MDR1-selective chemotherapeutics: Primary screen using the parental adenocarcinoma cell KB-3-1; Potency, µM (highest dose often 46.1 µM), usual class: cytotoxic; 400,000 tested, 1.4% active; KB-3-1 viability, CellTiter-Glo ATP luminescence, 72 h; AID 1347075, 2019; also: % is scaled to controls: 0 for no effect and ±100 for the full control effect; nearly all actives have a fitted effect of over 60% in size
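Viability of parental KB-3-1 cells, measured by CellTiter-Glo luminescence, followed a 72 h incubation at 37 °C with pinned compounds in phenol-red-free DMEM containing 10% FBS.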
MCF10A rerep = A quantitative high throughput screen for small molecules that induce DNA re-replication in MCF 10a normal breast cells. 350,000 tested, 2.9% active. AID 624296, 2012. MCF 10A DNA re-replication, Hoechst nuclear intensity, 48 h. Potency, µM (highest dose often 46.1 µM), inactives show at the top dose activity, positive = re-replication, usual class: activators; also: % of control where 0% means no effect; nearly all actives have a fitted effect of over 50% in size
SW480 rereplic = A quantitative high throughput screen for small molecules that induce DNA re-replication in SW480 colon adenocarcinoma cells; SW480 DNA re-replication, Hoechst DNA content imaging, 48 h; Potency, µM (titrated, usually from 46.1 µM), without a hit: at the highest dose re-replication activation, most hits filed as activators; 340,000 tested, 1.8% active; AID 624297, 2012; also: % of control where 0% means no effect; nearly all actives have a fitted effect of over 55% in size
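Image-based DNA-content assay: after two days of treatment, nuclei were labelled with the DNA dye Hoechst and imaged, and hits were compounds raising the count of nuclei showing high fluorescence intensity.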
Numbers without * were called inactive; i = inactive; ? = inconclusive; . = no result given; [ ] = dose if it differs, or a comment. Unless noted, calls follow the shape of the dose curve; as a rule, active = well fitted curve in the direction sought with a large enough effect; inconclusive = small, poorly fitted or top-dose-only effect, or another doubt; inactive = no such curve, though single readings can be large; an effect the other way counts as inactive or inconclusive. Potency is read from the fitted curve at half-maximal effect.

SMILES	KB-V1 MDR tox	PINK1 modulator	PTAP TSG101 blk	KB-3-1 cytotox	MCF10A rerep	SW480 rereplic
COc1ccccc1CCn1c(=O)c(-c2ccccc2)nc2cncnc21	.	0%	.	.	.	.
Cc1ccccc1C1N=C2Oc3ccccc3C=C2C(=O)N1 (stereo unspecified)	4.1µM*	8%	.	7.3µM*	.	.
Cn1cc(S(=O)(=O)c2ccccc2)c(=O)c2cc(F)c(N3CCCCCC3)cc21	i	2%	.	i	.	.
CC(=O)c1ccc(OCc2cn(CC(=O)c3ccc(O)cc3)nn2)c(C)c1	i	0%	.	i	.	.
Cc1ncc2c(c1CNC(=O)c1ccccc1F)CCN(C(=O)c1[nH]c3ccc(Cl)cc3c1C)C2	.	4%	.	.	.	.
COc1cnc(-c2ccccn2)nc1Sc1ccc(Cl)cc1	?	1%[38.3 µM]	0%	?	15µM*	21µM*
CC(=O)c1sc2nc(C)c3c(c2c1N)CCCC3	?	-1%	-3%	?	18µM*	15µM*
COc1ccccc1CNC(=O)CCCn1c(=O)c2ccccc2n(Cc2ccccc2C#N)c1=O	i	0%	.	i	.	.
CC(=O)N1CCN(C(=O)C(Cc2ccccc2)NC(=O)c2ccccc2)CC1 (stereo unspecified)	i	3%	-5%	i	8%	-7%
Cc1cc(C)c(Cn2c3ccccc3c3cnn(CC(=O)NCc4ccc(Cl)cc4)c(=O)c32)c(C)c1	i	7%	.	i	.	.
Cc1cccc(NC(=S)/N=C(\N)Nc2nc(C)c3ccccc3n2)c1	?	2%	0%	?	28%	-8%
COc1ccc(OC)c(NC(=O)c2nnn(Cc3ccccc3C)c2N)c1	i	2%[38.3 µM]	-2%	9.2µM*	?	18%
Cc1cc(NC(=O)CSc2nc(-c3cccs3)cc(C(F)(F)F)n2)no1	1µM*	5%[38.3 µM]	-2%	1.6µM*	-6%	2%
O=C(c1cccc(S(=O)(=O)N2CCc3ccccc32)c1)N1CCN(c2ccccn2)CC1	?	7%	-4%	6.5µM*	17%	17%
Cc1ccc(NC(=O)COC(=O)c2nn(-c3ccc(Cl)cc3)cc2O)cc1	i	9%	2%	i	?	0%
CN(C)c1ccc(-c2cncnc2NCc2cccs2)cc1	.	0%	.	.	.	.
Cc1ccc(C(=O)NCC(c2ccco2)S(=O)(=O)c2cccs2)cc1C (stereo unspecified)	i	0%	.	i	.	.
CCOc1ccc(NC(=O)Cc2ccccc2)cc1	i	1%	1%	i	11%	-1%
Cc1cc(C)nc(/N=C2\NC(=O)CC(C(=O)O)N2c2ccc(Cl)cc2)n1 (stereo unspecified)	i	0%	1%	i	0%	3%
O=C(CCl)N1N=C(c2ccco2)CC1c1cccs1 (stereo unspecified)	23µM*	-3%	0%	?	21µM*	3.3µM*
O=C(/C=C/c1ccc([N+](=O)[O-])cc1)Nc1ncc([N+](=O)[O-])s1	8.2µM*	?	-9%	?	?	?
CCOC(=O)C1=C(COC(=O)/C=C/c2ccc(OCC)c(OC)c2)NC(=O)NC1C (stereo unspecified)	i	0%	-2%	i	8%	0%
CC(C)[C@H](NS(=O)(=O)c1cccc(Cl)c1)C(=O)OCC(=O)N1CCN(c2ccccc2)CC1	7.3µM*	1%	-4%	i	13%	7%
COc1ccc2c(C)nc(Nc3nc(C)cc(C)n3)nc2c1	?	2%[38.3 µM]	-5%	i	24%	5.2µM*
COc1cc2c(cc1OC)CN(S(=O)(=O)c1ccc3c(c1)OCCO3)CC2	5.2µM*	-3%	-8%	?	1%	-4%
SMILES	KB-V1 MDR tox	PINK1 modulator	PTAP TSG101 blk	KB-3-1 cytotox	MCF10A rerep	SW480 rereplic
CCSc1nnc2c(n1)OC(CC)N(C(C)=O)c1ccccc1-2 (stereo unspecified)	i	1%	.	i	.	.
O=C1C=C(NCCc2cc(Br)c(O)c(Br)c2)C(=O)c2ncccc21	5.8µM*	?	-11%	7.3µM*	?	3.7µM*
O=S(=O)(c1cccc(F)c1)N1CCC(Oc2ccc(-n3cnnn3)cc2)CC1	.	0%	.	.	.	.
CN(C(=O)COc1ccccc1C(=O)NCCOc1ccccc1)c1ccccc1	8.2µM*	-1%	-1%	15µM*	18µM*	1%
CN=C(Nc1ccc2c(c1)OCO2)SC1CC(=O)N(c2ccccc2)C1=O (stereo unspecified)	18µM*	31%[38.3 µM]	-4%	i	6%	0%
O=C(CSC1=NS(=O)(=O)c2ccccc21)Nc1ccccc1	i	5%	-2%	15µM*	?	1%
CCOc1ccc(NC(=O)CSc2nc(-c3cccs3)cc(C(F)(F)F)n2)c([N+](=O)[O-])c1	i	?	-2%	i	12µM*	11%
COc1ccc(/C=C/c2ccc3c(Br)ccc(O)c3n2)cc1	?	14%	-3%	?	23µM*	?
COc1ccccc1CCC(=O)Nc1ccc2c(c1)c(=O)n(C)n2Cc1ccc(F)cc1	?	1%	.	8.2µM*	.	.
CCc1nc(Sc2nnnn2-c2ccccc2)c2c3c(sc2n1)CCCC3	?	0%	-2%	i	18µM*	?
CCNc1nc(NCc2ccccc2)nc(SCC(=O)Nc2ccccc2)n1	2.3µM*	?	-11%	?	1%	-3%
O=C(OCC(=O)N1CCOCC1)c1ccccc1Br	i	1%	-3%	i	-2%	-6%
Cc1cc2c(cc1S(=O)(=O)CCC(=O)N1CCCCC1C)OCC(=O)N2 (stereo unspecified)	i	0%	.	i	.	.
COc1cc2c(cc1OC)C(C)N(C(=O)c1cccc([N+](=O)[O-])c1)CC2 (stereo unspecified)	?	-2%	0%	i	17%	1%
S=C1SCN(Cc2ccccn2)CN1Cc1ccco1	?	4%[38.3 µM]	.	i	4.1µM*	7.3µM*
COc1ccc(C2CCCCCN2C(=O)C2CCN(S(=O)(=O)c3cccc(C(C)=O)c3)CC2)cc1 (stereo unspecified)	18µM*	-2%	-2%	i	0%	?
Cc1ccc(-c2nc(N/N=C/c3ccccc3[N+](=O)[O-])c3ccccc3n2)cc1	i	27%[38.3 µM]	0%	i	13µM*	7.3µM*
NC(=O)c1c(N)sc(=S)n1-c1ccccc1	i	0%	1%	i	6.5µM*	-1%[9.22 µM]
Cc1cccc2c1-c1sc(C(=O)NCCc3ccc(Cl)cc3)cc1CO2	?	5%	.	?	.	.
